The sample as a whole holds a higher share of hits than the screen did.
ER stress death – ER stress cell death inhibition; CSM14.1 thapsigargin ER stress survival, ATP luminescence; relative survival (cellular ATP), % at 15 µg/mL (by protocol); 48,000 compounds, 0.33% hits; AID 1010;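 active = survival measured by cellular ATP above 50% at 15 µg/ml in the first screen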;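 note: cell death triggered by about 15 µM thapsigargin; ATP read 24 h after thapsigargin was added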
Each line names hits and unclear results; the compound was inactive in the other large screens.

COc1cccc(CN2CCN(C(=O)c3ccc(-c4ccccc4)cc3)CC2)c1	ER stress death 93
O=C1CC(c2ccccc2)CC2=C1C(c1ccc(-c3ccccc3)cc1)Nc1ccccc1N2 (configuration not stated)	none
COc1ccc(C2CC(=O)C3=C(C2)Nc2ccccc2NC3c2ccccc2)cc1 (configuration not stated)	none
COc1ccc(C2Nc3ccccc3NC3=C2C(=O)CC(c2ccccc2)C3)cc1OC (configuration not stated)	none
CC(C)(C)C1CCc2c(sc(NC(=O)c3ccncc3)c2C(N)=O)C1 (configuration not stated)	none
CCCCOC(=O)C1=C(C)NC2=C(C(=O)CC(c3ccccc3)C2)C1c1ccco1 (configuration not stated)	ER stress death 68
CCOc1ccc(C(=O)Nc2cccc(NC(=O)c3ccc(F)cc3)c2)cc1	none
Cc1cccc(C=Nc2ccc(-c3nc4ccc(C)cc4s3)cc2)c1	none
CN(C)CC(=O)N1c2ccccc2CCc2ccc(NC(=O)c3ccccc3)cc21	none
CCOc1ccc(C2Nc3ccccc3NC3=C2C(=O)CC(c2ccc(OC)cc2)C3)cc1 (configuration not stated)	none
C(=N\Nc1nn[nH]n1)/c1ccc(OCc2ccccc2)cc1	none
O=C(NCCN1CCOCC1)c1cnn2c(C(F)(F)F)cc(-c3ccco3)nc12	none
COc1ccc(C(=O)N2CCN(Cc3cccc(Cl)c3)CC2)cc1	none
O=C1NC(c2ccc([N+](=O)[O-])cc2)Nc2c1sc(=S)n2-c1ccccc1 (configuration not stated)	none
CSc1ccc(C2Nc3ccccc3NC3=C2C(=O)CC(c2ccccc2)C3)cc1 (configuration not stated)	ER stress death 91
O=C(C(c1ccccc1)c1ccccc1)N1CCN(Cc2ccccc2[N+](=O)[O-])CC1	ER stress death 92
COc1ccc(C(=O)N2CCN(C(=O)c3cccc(Cl)c3)CC2)cc1	none
COc1ccccc1C1Nc2ccccc2NC2=C1C(=O)CC(c1ccccc1)C2 (configuration not stated)	none
CCCCOc1ccccc1C1Nc2ccccc2NC2=C1C(=O)CC(c1ccccc1)C2 (configuration not stated)	ER stress death 53
COc1ccc(OC)c(CN2CCN(C(=O)c3ccc(-c4ccccc4)cc3)CC2)c1	ER stress death 104
COc1ccc(OC)c(CN2CCN(C(=O)c3ccc(OC)c(OC)c3)CC2)c1	none
O=C(Nc1ccc(-c2nc3ccccc3[nH]2)cc1)c1ccc(F)cc1	none
CN1CCN(/N=C/c2cccs2)CC1	none
c1ccc(Oc2cccc(CN3CCN(Cc4ccccn4)CC3)c2)cc1	none
Cc1cccc(C=Nc2ccccc2O)c1O	none
O=C(CC(c1ccccc1)c1ccccc1)N1CCN(c2cccc(Cl)c2)CC1	none
COc1ccc(C2CC(=O)C3=C(C2)Nc2ccccc2NC3c2ccccc2Br)cc1 (configuration not stated)	none
O=C1CC(c2ccccc2)CC2=C1C(c1ccc(OCc3ccccc3)cc1)Nc1ccccc1N2 (configuration not stated)	none
COc1ccc(C2CC(=O)C3=C(C2)Nc2ccccc2NC3c2ccc(OC(C)=O)c(OC)c2)cc1OC (configuration not stated)	none
CCOC(=O)c1c(C)nc(C)c(C(=O)OCC)c1-c1ccccc1	none
CCOc1ccc(N(CC(=O)Nc2ccc(C)cc2C)S(=O)(=O)c2ccc(SC)cc2)cc1	none
COc1ccc(C2CC(=O)C3=C(C2)Nc2ccccc2NC3c2cccc(Br)c2)cc1OC (configuration not stated)	ER stress death 122
COc1ccc(/C(N)=N/OC(=O)c2cccc(C)c2)cc1	none
COC(=O)C1=C(C)NC2=C(C(=O)CC(c3ccccc3)C2)C1c1ccc(Cl)cc1 (configuration not stated)	none
CCCCNCCOCCOc1ccc(OC)cc1	none
O=C(c1ccc(F)cc1)N1CCN(Cc2cccc(Oc3ccccc3)c2)CC1	none
Cc1cccc(N2C(=O)/C(=C/c3ccc([N+](=O)[O-])cc3)SC2=S)c1C	none
COc1ccc(C(=O)N2CCN(Cc3cccc(C)c3)CC2)cc1	none
CCOC(=O)c1c(C)nc(C)c(C(=O)OCC)c1-c1cccc(NC(=O)c2ccc(F)cc2)c1	ER stress death 115
COc1ccc(C2CC(=O)C3=C(C2)Nc2ccccc2NC3c2ccc(F)cc2)cc1OC (configuration not stated)	none
COc1cccc(CN2CCN(C(=O)C(c3ccccc3)c3ccccc3)CC2)c1OC	none
COc1ccc(C2=CC(=O)CC(c3ccccc3)C2)cc1 (configuration not stated)	none
COc1ccccc1C(=O)N1CCN(Cc2ccccc2[N+](=O)[O-])CC1	none
COc1ccc(N(CC(=O)Nc2ccccc2Cl)S(=O)(=O)c2ccc(OC)c(OC)c2)cc1	none
Cc1ccc(C2Nc3ccccc3NC3=C2C(=O)CC(c2ccccc2)C3)cc1 (configuration not stated)	none
OC(COCc1ccc(Cl)cc1)CSc1nc2ccccc2s1 (configuration not stated)	none
COc1ccc(C2Nc3ccccc3NC3=C2C(=O)CC(c2ccc(OC)c(OC)c2)C3)cc1 (configuration not stated)	none
COc1cc(OC)c(OC)cc1CN1CCN(C(=O)c2ccc(-c3ccccc3)cc2)CC1	none
O=C(NCCCCc1ccccc1)C1CC(=O)N(c2ccc(Br)cc2)C1 (configuration not stated)	none
O=C(c1ccccc1)N1CCN(Cc2cccc(Oc3ccccc3)c2)CC1	ER stress death 59
O=C(CCNc1ccc(-c2ccccc2)cc1)c1cccc([N+](=O)[O-])c1	none
CSc1nc(NC(N)=O)c2c3c(sc2n1)CC(C(C)(C)C)CC3 (configuration not stated)	ER stress death 58
O=C(c1ccc(F)cc1)N1CCN(Cc2ccc(Cl)cc2)CC1	none
COc1ccc(/C=C/C(=O)c2ccc(C)cc2)cc1[N+](=O)[O-]	none
O=C(c1ccc(-c2ccccc2)cc1)N1CCN(Cc2ccc(Cl)cc2)CC1	ER stress death 98
CC(C)(C)C1CCc2c(sc3ncn(N)c(=N)c23)C1 (configuration not stated)	none
O=C(Nc1cc(C(F)(F)F)ccc1Cl)C(O)(c1ccccc1)c1ccccc1	none
CCOc1ccccc1C1Nc2ccccc2NC2=C1C(=O)CC(c1ccc(OC)cc1)C2 (configuration not stated)	none
O=C(COc1ccc2ccccc2c1)Nc1ccccc1CO	none
CCOc1ccc(C2Nc3ccccc3NC3=C2C(=O)CC(c2ccccc2)C3)cc1 (configuration not stated)	ER stress death 100
O=C1C=C(c2ccccc2)CC(c2ccccc2)C1n1nnc2ccccc21 (configuration not stated)	ER stress death 95
CCCOC(=O)C1=C(C)NC2=C(C(=O)CC(c3ccc(OC)cc3)C2)C1c1ccc(OCc2ccccc2)c(OC)c1 (configuration not stated)	none
COc1ccc(C2CC(=O)C3=C(C2)Nc2ccccc2NC3c2cc(C)ccc2C)cc1 (configuration not stated)	ER stress death 116
O=C(CC1S/C(=N\N=C\c2cccs2)NC1=O)Nc1ccccc1F (configuration not stated)	none
Cc1ccc(C(=O)N2CCN(Cc3ccccc3)CC2)cc1	none
O=[N+]([O-])c1cccc(-n2cccc2/C=N/Nc2nc(N3CCOCC3)nc(N3CCOCC3)n2)c1	none
Nc1c(C(=O)O)cc(O)c2c1C(=O)c1ccccc1C2=O	none
